# The source made the active and inactive calls. Unless noted, the rule behind the calls is not given here.
# Key:
# [1] = resazurin metabolic signal in HepG2 cells – cell-based, resazurin fluorescence, 24 h, PK04 Diversity Set, profiling panel (AID 1172); settings: HepG2 viability, higher = more signal
# [2] = budding yeast growth changes without added modifier – OD600, strain BY4716, 24 h, basal condition, primary screen (AID 1173); settings: S. cerevisiae BY4716 growth, OD600, 24 h; higher = more signal, called active from +8 up or from −8 down
# [3] = viability profiling in MM1S myeloma cells – cell-based, resazurin fluorescence, basal, 24 h, PK04 Diversity Set, profiling panel (AID 1174); settings: higher = more signal, called active from +8 up or from −8 down;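 note: MM1S multiple myeloma cell line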
# [4] = target: Dihydroorotate dehydrogenase (quinone), mitochondrial (Plasmodium falciparum (isolate 3D7)) (UniProt Q08210); assay: inhibition of P. falciparum DHODH – biochemical, C-terminal His tag, absorbance 600 nm, primary screen (AID 1175); settings: PfDHODH enzyme, DCIP absorbance 600 nm; higher = more signal, called active from +8 up or from −8 down;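 note: recombinant parasite enzyme with a five histidine tag at its C terminus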
# [5] = inhibition of PAO1 biofilm formation – strain PAO1, LB-PBS medium, absorbance 600 nm, primary screen (AID 1176); settings: P. aeruginosa PAO1 growth/biofilm, A600, 12 h; higher = more signal
# [6] = growth modulation of vineyard yeast isolate – strain RM11-1a, OD600, basal, 24 h, primary screen (AID 1177);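 note: cultures grown under basal conditions with no added stressor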; settings: S. cerevisiae RM11-1a growth, OD600, 24 h; higher = more signal, called active from +8 up or from −8 down
# [7] = growth of efflux-deficient E. coli DRC39 – strain DRC39, OD650, 24 h, E. coli filamentation inducers, primary screen (AID 1178);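 note: growth measured as culture turbidity by optical density at 650 nm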; settings: E. coli DRC39 acrAB, higher = more signal, called active from +8 up or from −8 down
# [8] = growth of efflux-deficient E. coli DRC39 – strain DRC39, OD650, 48 h, E. coli filamentation inducers, primary screen (AID 1179);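 note: screen aims at cell division blockers that make cells filament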; settings: E. coli DRC39 delta-acrAB growth, higher = more signal, called active from +8 up or from −8 down
# [9] = viability profiling in RPMI8226 myeloma cells – cell-based, resazurin fluorescence, basal, 24 h, PK04 Diversity Set, profiling panel (AID 1180); settings: higher = more signal;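 note: RPMI8826 multiple myeloma cell line at 5000 cells per well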
# [10] = target: E3 ubiquitin-protein ligase XIAP (Homo sapiens) (UniProt P98170); assay: small molecules binding XIAP protein – biophysical, small-molecule microarray, fluorescence 635 nm, primary screen (AID 1181); settings: higher = more signal;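 note: score merges 667 nm emission and signal to noise over triplicate slides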
# [11] = test system: XIP peptide (Xip251-270) binding; assay: XIP fragment 251-270 binding compounds – biochemical, small-molecule microarray, fluorescence 635/667 nm, 0.1 µg/mL protein, primary screen (AID 1182); settings: fluorescent protein binding, 635 nm, higher = more signal, called active from +8 up or from −8 down
# XIP peptide (Xip251-270) = assay: compounds binding XIP fragment 251-270 – biochemical, small-molecule microarray, fluorescence 635/667 nm, 0.5 µg/mL protein, primary screen (AID 1183); settings: fluorescence 635 nm, higher = more signal
# [12] = blood-stage malaria parasite viability loss – strain 3D7, DAPI fluorescence, 100 nL, primary screen (AID 1184);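 note: parasites grown inside human red blood cells in medium with human serum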; settings: P. falciparum 3D7 growth, 3 d, higher = more signal
# [13] = target: Homeobox protein Hox-A13 (Mus musculus) (UniProt Q62424); assay: disruptors of Hoxa13 oligonucleotide interaction – biochemical, fluorescence polarization, labeled oligonucleotide, primary screen (AID 1185); settings: Hoxa13:DNA binding, 15 min, higher = more signal, called active from +8 up or from −8 down
# [14] = blockers of DNA damage checkpoint Chk1 activation – imaging, HeLa, hydroxyurea, phospho-Chk1 antibody, percent positive cells, primary screen (AID 1186); settings: hydroxyurea-induced phospho-Chk1 immunofluorescence imaging, higher = more signal
# [15] = blockers of DNA damage checkpoint Chk1 activation – imaging, HeLa, hydroxyurea, phospho-Chk1 nuclear intensity, primary screen (AID 1187); settings: hydroxyurea-induced phospho-Chk1 immunofluorescence imaging, higher = more signal
# Sequence of Homeobox protein Hox-A13 (Mus musculus) (Q62424 whole entry, looked up): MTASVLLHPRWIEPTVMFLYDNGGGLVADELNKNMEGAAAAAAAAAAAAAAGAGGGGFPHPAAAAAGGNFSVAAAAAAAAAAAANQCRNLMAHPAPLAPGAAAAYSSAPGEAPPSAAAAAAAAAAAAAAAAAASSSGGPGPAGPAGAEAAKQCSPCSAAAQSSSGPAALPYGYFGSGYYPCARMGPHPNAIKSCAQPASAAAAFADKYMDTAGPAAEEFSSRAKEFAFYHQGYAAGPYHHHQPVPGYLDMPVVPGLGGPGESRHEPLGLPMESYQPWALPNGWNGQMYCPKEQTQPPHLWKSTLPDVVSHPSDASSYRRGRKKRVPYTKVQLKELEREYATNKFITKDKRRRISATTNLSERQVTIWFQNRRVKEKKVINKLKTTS
# Sequence of Dihydroorotate dehydrogenase (quinone), mitochondrial (Plasmodium falciparum (isolate 3D7)) (Q08210 whole entry, looked up): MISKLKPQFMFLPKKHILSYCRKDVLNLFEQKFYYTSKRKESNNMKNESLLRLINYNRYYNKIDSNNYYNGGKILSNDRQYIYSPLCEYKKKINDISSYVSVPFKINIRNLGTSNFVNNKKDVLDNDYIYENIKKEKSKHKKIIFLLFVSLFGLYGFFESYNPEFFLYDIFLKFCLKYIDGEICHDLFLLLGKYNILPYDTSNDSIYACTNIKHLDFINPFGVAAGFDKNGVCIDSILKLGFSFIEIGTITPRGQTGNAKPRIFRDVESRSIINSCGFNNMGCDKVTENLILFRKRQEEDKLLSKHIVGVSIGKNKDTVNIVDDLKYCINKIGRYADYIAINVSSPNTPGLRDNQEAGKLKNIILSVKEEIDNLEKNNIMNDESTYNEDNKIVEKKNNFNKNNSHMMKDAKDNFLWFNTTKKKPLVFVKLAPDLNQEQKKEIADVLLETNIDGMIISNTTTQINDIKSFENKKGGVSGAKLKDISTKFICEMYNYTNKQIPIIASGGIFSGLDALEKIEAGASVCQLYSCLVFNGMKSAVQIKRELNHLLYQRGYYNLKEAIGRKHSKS
# Sequence of E3 ubiquitin-protein ligase XIAP (Homo sapiens) (P98170 whole entry, looked up, the tested form may be a part): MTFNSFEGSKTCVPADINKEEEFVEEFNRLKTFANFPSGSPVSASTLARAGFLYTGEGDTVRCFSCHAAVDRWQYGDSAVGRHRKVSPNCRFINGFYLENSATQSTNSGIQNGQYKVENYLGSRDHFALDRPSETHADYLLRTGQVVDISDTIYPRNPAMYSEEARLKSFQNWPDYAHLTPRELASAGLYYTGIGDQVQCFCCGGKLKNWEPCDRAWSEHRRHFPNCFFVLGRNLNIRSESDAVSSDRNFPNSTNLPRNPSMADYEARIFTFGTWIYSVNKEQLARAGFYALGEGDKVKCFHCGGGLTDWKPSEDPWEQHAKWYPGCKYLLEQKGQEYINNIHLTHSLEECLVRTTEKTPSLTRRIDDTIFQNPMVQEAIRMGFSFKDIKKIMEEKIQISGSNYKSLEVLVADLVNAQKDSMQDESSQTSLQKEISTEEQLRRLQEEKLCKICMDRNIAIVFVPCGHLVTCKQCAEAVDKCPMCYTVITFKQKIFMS
Structure (SMILES),z-score [1],z-score [2],z-score [3],composite z-score [4],z-score [5],z-score [6],z-score [7],z-score [8],z-score [9],composite z-score [10],composite z-score [11],composite z-score (XIP peptide (Xip251-270)),z-score [12],z-score [13],z-score [14],z-score [15]
CC(C)N1CC=CC23O[C@@H]4C=CCCOC(=O)C4[C@H]2C(=O)N(CCCCCO)[C@@H]3C1=O (some centres undefined),0.613,0.848 (inactive),0.988 (inactive),-0.727 (inactive),0.0126 (inactive),0.581 (inactive),1.01 (inactive),0.798 (inactive),1.42,0.0684,0.192 (inactive),-0.386,0.263,-3.86 (inactive),-0.389 (inactive),0.0936 (inactive)
CCCC[C@@H]1C[C@H]1[C@@H](NC(=O)c1ccc(C(F)(F)F)cc1)c1ccc(C(=O)OC)cc1,1.51,0.146 (inactive),0.444 (inactive),-0.0667 (inactive),1.02 (inactive),1.02 (inactive),0.909 (inactive),0.787 (inactive),0.971,0.209,-0.0437 (inactive),0.368,-0.557,-0.759 (inactive),0.894 (inactive),0.397 (inactive)
CC(C)(C)OC(=O)CC[C@]1(C(N)=O)N=C(c2ccc(OCCCO)cc2)O[C@H]1c1ccccc1CN=[N+]=[N-],0.0283,0.632 (inactive),0.455 (inactive),0.369 (inactive),-0.568 (inactive),1.55 (inactive),2.09 (inactive),0.64 (inactive),0.282,0.108,-0.226 (inactive),0.819,-0.176,-4.12 (inactive),-0.198 (inactive),0.0796 (inactive)
C#CCN([C@H](/C=C/C1CC1)[C@@H](O)Cc1ccccc1)[C@@H](Cc1ccccc1)C(=O)OC,1.82,0.0363 (inactive),1.59 (inactive),0.373 (inactive),-0.319 (inactive),0.97 (inactive),1.07 (inactive),0.968 (inactive),0.737,0.271,0.17 (inactive),-0.205,-0.752,-4.57 (inactive),-0.587 (inactive),-0.959 (inactive)
COC(=O)[C@@]1(Cc2ccccc2)[C@@H]2[C@@H](CC(=O)[C@H]2CC(=O)C(=O)N(C)C)CN1C(=O)c1ccccc1,0.166,1.55 (inactive),-1.18 (inactive),0.823 (inactive),0.535 (inactive),1.02 (inactive),-0.49 (inactive),-0.0021 (inactive),-0.0757,0.0464,-0.282 (inactive),-0.0913,-1.23,-4.98 (inactive),0.273 (inactive),0.082 (inactive)
O=C1O[C@H](c2ccccc2)[C@H](c2ccccc2)N2[C@H]1[C@@H](C(=O)NC[C@H](O)c1ccccc1)[C@]1(C(=O)Nc3ccc(C#CCCO)cc31)[C@H]2c1ccccc1OCCO,1.19,0.904 (inactive),-1.12 (inactive),-0.532 (inactive),0.517 (inactive),1.48 (inactive),0.439 (inactive),-0.467 (inactive),-0.591,-0.209,0.419 (inactive),0.693,-1.4,-4 (inactive),0.125 (inactive),0.46 (inactive)
C=CCC(OC(C)=O)[C@@H]1[C@@H](N(Cc2ccc(-c3ccccc3)cc2)C(=O)c2ccc(-c3ccccc3)cc2)c2cc(OCCCO)ccc2N1C(=O)c1ccc2ccccc2n1 (some centres undefined),1.16,-0.599 (inactive),1.3 (inactive),-0.149 (inactive),0.149 (inactive),-0.354 (inactive),0.348 (inactive),0.308 (inactive),1.13,-0.0103,-0.649 (inactive),0.119,-0.273,-0.983 (inactive),0.0922 (inactive),0.352 (inactive)
CC(C)C[C@H]1NC(=O)[C@@H](C)NC(=O)[C@@]23C(=O)N[C@@H](Cc4ccccc4)C2[C@H](C)[C@@]2(C)O[C@H]2C3/C=C/C/C=C\CNC1=O (some centres undefined),-0.328,-0.808 (inactive),0.0814 (inactive),-1 (inactive),0.531 (inactive),-1.27 (inactive),-0.46 (inactive),0.184 (inactive),0.184,-0.102,1.06 (inactive),0.679,0.234,-6.94 (inactive),0.255 (inactive),0.0218 (inactive)
COCCOC(=O)N1C(=O)[C@@]2(c3cc(C#CCCO)ccc31)[C@H](c1ccc(O)cc1)N1[C@H](c3ccccc3)[C@H](c3ccccc3)OC(=O)[C@H]1[C@@H]2C(=O)N1CCc2cc(OC)c(OC)cc2C1,0.458,0.537 (inactive),0.202 (inactive),-1.1 (inactive),0.318 (inactive),1.26 (inactive),0.886 (inactive),0.821 (inactive),1.26,-0.0272,0.0404 (inactive),0.786,-0.0976,-1.97 (inactive),-0.0202 (inactive),0.0613 (inactive)

# Reference: PubChem BioAssay
